{
  "source": "paper PMC13494018",
  "binders": {"B1": {"name": "Pdl1_binder_AF2_2 (protein)", "chain": "SIEEMVEEMEKLLEEAAKIVPEIKELLEKAKEIAKKAIEIAKKKGNGEAVAKIFRDMAEMTLRAAKFDKKGAENAALLMIKRAEDIAE"}, "B2": {"name": "Pdl1_binder_AF2_43 (protein)", "chain": "SAIEKTKEKIRQLFESAGVEVEDIEVEGDTITVHVKEDTEAARQAALLANVYAEDKVGLKVVLEA"}, "B3": {"name": "d4r5_design_ppi_466_dldesign_0_cycle0_af2pred (protein)", "chain": "SEAEEILRETVERATAAAAAEDPALAPRVRAAAERAAEIAKSQKSIEAAAGVLEIFADRAAAASPAAAAVAREGARRLEELAK"}, "B4": {"name": "d4r5_design_ppi_438_dldesign_0_cycle1_af2pred (protein)", "chain": "DLEELKRRAEQVELLVEMAEEEAKTGSKEEALALLNSAIRDAKEVAEEGAAYPEVSERAKAALERAEKIRKELLAS"}, "B5": {"name": "d4r5_design_ppi_428_dldesign_0_cycle1_af2pred (protein)", "chain": "AAAAAETAAARERAARDLARAEAAAKAGKADPSKAPLAIAILEGVAERFEFYAKAAGPAAAAVAREAAERAKALAKEL"}, "B6": {"name": "d4r5_design_ppi_497_dldesign_0_cycle0_af2pred (protein)", "chain": "KKEEVRKITEEAIEKMRTVEPEEAVNAVQDAQFEMQGLAPTAETRRKVARLASEAARLVATGEKVEEGIEKLREAGEYLIESL"}, "B7": {"name": "d4r5_design_ppi_473_dldesign_0_cycle1_af2pred (protein)", "chain": "GEAKRKKAEALLERYKARAEELIEKAKASDYVTAESYAISVETRFTDFAAAAEKDPATKEVAKRAKKVGKEYVEKLKKIAEEKKAAE"}, "B8": {"name": "Pdl1_binder_AF2_7 (protein)", "chain": "DKESAAKKAIQLLEIARERVVADPAAAKAFKEAAKLVEVMLKDAGADEEKAEKVEEKAEKAADAYAAGDKETADKYYEEAVELVKEAA"}, "B9": {"name": "d4r5_design_ppi_429_dldesign_0_cycle0_af2pred (protein)", "chain": "VEEAKKLGEEYIKKVKEAKDAKEALEIGEKAAKELVEKAKASEDGETAQAYLEAASEVKATALRQARKLEE"}, "B10": {"name": "Pdl1_binder_AF2_37 (protein)", "chain": "SETTLKETAKLIEVMAKDRGEFVKIEAKGDKIVLYTKTEEGAKKINKEGSKLAKSVGVEFEAKVA"}, "B11": {"name": "Pdl1_binder_AF2_51 (protein)", "chain": "MEVIYADTKEEATMKVMEALSRGVAREDILVYLKDAKDAEKLAKVWGVTAKLA"}, "B12": {"name": "d4r5_design_ppi_448_dldesign_0_cycle0_af2pred (protein)", "chain": "MKEKLKKEAKEAEKKMEELIKKIEEANPEAGKVAREAREKGKASPKGREYTNKGISEAGKLAGPEVAPIAQEARQEAAAADAYKKII"}, "B13": {"name": "d4r5_design_ppi_435_dldesign_0_cycle1_af2pred (protein)", "chain": "SKSKKEAEKMREATRAFKEAGKAAAAAIASGETGEEAIAAARAKAEEVIKEAKEVGEGAGEFAEMLKENLDKALAAAS"}, "B14": {"name": "Pdl1_binder_AF2_30 (protein)", "chain": "MSKRDELLTKALEYLQKATKLVYEHDPETAREIAHHFSKAVADPEKAEEELEKALELAEKAAAEMERGEELRELMEKAKEYVLEYVKL"}, "B15": {"name": "d4r5_design_ppi_490_dldesign_0_cycle0_af2pred (protein)", "chain": "SKEEEAKKTGKEQVKKVKETAETGTAAETAETAQEARAELNEKAAEAGTEEARKIAEEAKKEIREIVKKKKEEEA"}, "B16": {"name": "d4r5_design_ppi_384_dldesign_0_cycle1_af2pred (protein)", "chain": "GITWDELMDIQADAFYYLSEAKKITPEAEAKAKELYQKSLEYYKKAAEYLAKAEEVGPEAKEEAKEYADKAAEEVEKLKKLVEEAKN"}, "B17": {"name": "Pdl1_binder_AF2_33 (protein)", "chain": "MEEAKRVAEQMALMMRAAGEEASVEVEGDKITIYYKGDDESLWEVAESVAEKIEEKYGVEVEVVR"}, "B18": {"name": "Pdl1_binder_AF2_49 (protein)", "chain": "SKKVRFQAYQASAEVIAKEVGGYVVSTGPDKVVIAAPTEEAAEKARKALDELGKAFGFGYEVFVA"}, "B19": {"name": "d4r5_design_ppi_459_dldesign_0_cycle1_af2pred (protein)", "chain": "DLEALKEKYLKETKAAAEKAAKIDKKVGDELKDLAELIKEGYGVKGNYNKAKALAAKAEADAKKEAALKA"}, "B20": {"name": "Pdl1_binder_AF2_3 (protein)", "chain": "MEKAEERKKWLLEKLKELGVEVKEISLDGHVVITGAKSEEALKGAESLVKMFGLFLGVEAKVEVV"}, "B21": {"name": "d4r5_design_ppi_375_dldesign_0_cycle0_af2pred (protein)", "chain": "KEKEMANKLQEKIEELYSAATPEQQSKVSEKIKEARKAAKEAVKKYKEDEEKGKELFKKAEEILEEGLKEAK"}, "B22": {"name": "d4r5_design_ppi_400_dldesign_0_cycle1_af2pred (protein)", "chain": "AAAEAAAKEAAKAKADELLKKAKESYEEAKKNKDNKELVFKYLADIEVKAAQADFLGAKDPYAKEKAKEIEKLAKEAEKILK"}, "B23": {"name": "d4r5_design_ppi_384_dldesign_0_cycle0_af2pred (protein)", "chain": "AVTWDEILDIQARANYYLSEAKKLTEEAYKEAKKLYEEARKHYGEAAKYLADAPKVGEEAKKKAAEHAKEAEKLVKELEELVKKAKE"}, "B24": {"name": "Pdl1_binder_AF2_13 (protein)", "chain": "MYVLVAKADENEARFLKLMAEKLGVKAEVEGDIVTFVSDDKEAIEIIRRFLEKEGRVISFEE"}, "B25": {"name": "Pdl1_binder_AF2_12 (protein)", "chain": "MHRTVTVKNEAEAIAAVIEAYHSGEKLTIVTDSEEIAKKAERLNKQLGGNATFEV"}, "B26": {"name": "Pdl1_binder_AF2_45 (protein)", "chain": "MIVHIETPTRDLQLFLKLYAEEKGFKVVEAGETSLVIESDLPREKVEKFIRIAEAMGAKVEVEE"}, "B27": {"name": "Pdl1_binder_AF2_18 (protein)", "chain": "DEETRREIAEHLLRVAKKDQGLVDAEIEGDKVRVKAKTEEQYEKGKIAAEAAAAIVGGEAEAEIV"}, "B28": {"name": "Pdl1_binder_AF2_8 (protein)", "chain": "YKLVVEAPNEKIAEQIKEIAESIGAKAEIEGMKVVIEADDKQTIEFIKLYAEEKGAKVLEIT"}, "B29": {"name": "d4r5_design_ppi_343_dldesign_0_cycle1_af2pred (protein)", "chain": "GEEEEKKKKLNELQDEAAEAIGEVYLEAKKTGELELAKEVSKKVRKALKDPEEAKKAIEEAKKEAKKLKKKL"}, "B30": {"name": "d4r5_design_ppi_378_dldesign_0_cycle0_af2pred (protein)", "chain": "AAAAAAAARAAMAAQAAANAAKAKEVFDKLAETYPEAKDEAKAKAAEVAAAFAATAAAGGDQAQLTANNNAAQDARSEVIAIANKK"}, "B31": {"name": "Pdl1_binder_AF2_35 (protein)", "chain": "SLKEKAEKHIEEAEKLAKKVGELADKEKAEKAIELLKKGTPESIVEAIALLDQLAKEEKENKEEVRKLASEAIVAAMKAAALLDAAEE"}, "B32": {"name": "d4r5_design_ppi_375_dldesign_0_cycle1_af2pred (protein)", "chain": "AAKEMANELQELIEKLREASSVKDQNEVSKVIKEARKKAKEAIKAYEKDPELGKKLFEEAKEILEKALKKAE"}, "B33": {"name": "d4r5_design_ppi_438_dldesign_0_cycle0_af2pred (protein)", "chain": "SKEEMERRAEQVEKAVEGAEEEAKEGTPEEALALLRSVLRRAKEVAEESKKYPEVKKRAEKALERAEKIKKELLEK"}, "B34": {"name": "d4r5_design_ppi_400_dldesign_0_cycle0_af2pred (protein)", "chain": "AAAAAAAKAAAKAAAEKDLKRAEEAYKNAKKNKDNKEIVFKNYAEIETKAARADALAAADPYAAEAAKKIKELAEEAEKILK"}, "B35": {"name": "d4r5_design_ppi_347_dldesign_0_cycle1_af2pred (protein)", "chain": "GREEEAKRVAEVILERLKDPKAQEAAKKTGEAGKAFLEAYELYKKDREAGIEYLAKEILKNPSWAQDFRENYAEEEAK"}, "B36": {"name": "d4r5_design_ppi_466_dldesign_0_cycle1_af2pred (protein)", "chain": "EEKKKILEEAAKEAAAAAKADNPELAPRVERLAKRAVEIGTKQKSVEAAAGVMENAADQAAAAAPAAAAVLKKGAEELEKLAK"}, "B37": {"name": "Pdl1_binder_AF2_22 (protein)", "chain": "YRIAIFFPSREKAEEWAAEARAAGRLVRYLTNLMVVEVDSEEEARAVAAEAEALGAATVFLD"}, "B38": {"name": "Pdl1_binder_AF2_5 (protein)", "chain": "EEDLEKLVELARKALEHIKRAAEYSKEDESKMAEELAKAVALASEISKIDVEVAKLVLKAVNAVMKGDRLEEGVKLAEEALKRAEEKK"}, "B39": {"name": "Pdl1_binder_AF2_6 (protein)", "chain": "SDELRVEAVQVAQEASVAIARAERAVAEGDAEEIRRAAEELERAARRAEEQAERLEEAGDKGMAEFLRRVVERAREAAARARRAAEEL"}},
  "note": "Unmarked numbers belong to inactive results. How the calls were made is not given here.",
  "data": [
    {"target": "control:Baker_PD-L1, Q9NZQ7", "sequence (Q9NZQ7 whole entry)": "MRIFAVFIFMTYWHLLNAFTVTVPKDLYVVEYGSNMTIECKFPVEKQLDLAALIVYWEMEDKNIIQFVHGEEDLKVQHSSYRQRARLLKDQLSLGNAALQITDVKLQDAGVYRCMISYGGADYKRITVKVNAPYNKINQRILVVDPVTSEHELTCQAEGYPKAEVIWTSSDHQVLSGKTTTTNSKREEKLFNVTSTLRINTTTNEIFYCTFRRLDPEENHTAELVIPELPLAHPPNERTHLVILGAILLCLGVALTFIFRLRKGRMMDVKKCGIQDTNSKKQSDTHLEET", "values": [
      {"binder": "B1", "binding in a display sort": "not found"},
      {"binder": "B2", "binding in a display sort": "not found"},
      {"binder": "B8", "binding in a display sort": "not found"},
      {"binder": "B10", "binding in a display sort": "not found"},
      {"binder": "B11", "binding in a display sort": "not found"},
      {"binder": "B14", "binding in a display sort": "not found"},
      {"binder": "B17", "binding in a display sort": "not found"},
      {"binder": "B18", "binding in a display sort": "not found"},
      {"binder": "B20", "binding in a display sort": "not found"},
      {"binder": "B24", "binding in a display sort": "not found"},
      {"binder": "B25", "binding in a display sort": "not found"},
      {"binder": "B26", "binding in a display sort": "binds (active)"},
      {"binder": "B27", "binding in a display sort": "not found"},
      {"binder": "B28", "binding in a display sort": "binds (active)"},
      {"binder": "B31", "binding in a display sort": "not found"},
      {"binder": "B37", "binding in a display sort": "not found"},
      {"binder": "B38", "binding in a display sort": "binds (active)"},
      {"binder": "B39", "binding in a display sort": "not found"}
    ]},
    {"target": "VTCN1, Q7Z7D3", "sequence (Q7Z7D3 whole entry)": "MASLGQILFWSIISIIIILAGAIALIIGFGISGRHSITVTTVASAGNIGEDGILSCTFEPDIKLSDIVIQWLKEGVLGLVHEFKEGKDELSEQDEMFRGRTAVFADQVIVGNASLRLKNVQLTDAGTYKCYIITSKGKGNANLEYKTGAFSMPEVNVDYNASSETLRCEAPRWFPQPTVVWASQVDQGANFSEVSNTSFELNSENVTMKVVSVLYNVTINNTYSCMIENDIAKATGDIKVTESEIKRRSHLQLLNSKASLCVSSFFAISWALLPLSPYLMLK", "values": [
      {"binder": "B3", "binding in a display sort": "not found"},
      {"binder": "B4", "binding in a display sort": "not found"},
      {"binder": "B5", "binding in a display sort": "not found"},
      {"binder": "B6", "binding in a display sort": "not found"},
      {"binder": "B7", "binding in a display sort": "not found"},
      {"binder": "B9", "binding in a display sort": "not found"},
      {"binder": "B12", "binding in a display sort": "not found"},
      {"binder": "B13", "binding in a display sort": "not found"},
      {"binder": "B15", "binding in a display sort": "not found"},
      {"binder": "B16", "binding in a display sort": "not found"},
      {"binder": "B19", "binding in a display sort": "not found"},
      {"binder": "B21", "binding in a display sort": "not found"},
      {"binder": "B22", "binding in a display sort": "not found"},
      {"binder": "B23", "binding in a display sort": "not found"},
      {"binder": "B29", "binding in a display sort": "not found"},
      {"binder": "B30", "binding in a display sort": "not found"},
      {"binder": "B32", "binding in a display sort": "not found"},
      {"binder": "B33", "binding in a display sort": "not found"},
      {"binder": "B34", "binding in a display sort": "not found"},
      {"binder": "B35", "binding in a display sort": "not found"},
      {"binder": "B36", "binding in a display sort": "not found"}
    ]}
  ]
}
